The structures appear in SMILES notation. Compounds without any hit were thinned out: in the full panel of roughly 83,000, 20% have a hit.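 The test compound was applied at a single concentration to cells in 96-well plates for 48 hours, and percent growth was recorded.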 Active and inactive are the calls of the source.

This test has as its system NCI-H23 lung. The test can be described thus: NCI-60 one-dose screen, 48 h (100 = growth as untreated, 0 = no growth, -100 = all killed). The conditions noted are these: 10 µM unless noted. On the procedure:
Growth inhibition of the NCI-H23 human Non-Small Cell Lung tumor cell line is measured as a screen for anti-cancer activity. Cells are grown in 96 well plates and exposed to the test compound for 48 hours. Compounds are tested at a single concentration, which is 10^-5 M for most compounds. The reported endpoint is percent growth (GI% or GIPRCNT), where numbers from 0 - 100% represent growth inhibition, and numbers from -100% - 0 represent cell death. For example, a value of 40 represents 60% growth inhibition. A value of 0 means no net growth occurred over the course of the experiment. A value of -40 indicates 40% of cells at the beginning of the experiment died by the end of the experiment. A value of -100 means all cells are dead at the end of the experiment.
NCI-60 Human Tumor Cell Lines Screen was performed using the standard one-dose NCI protocol, which is described in more detail at https://dtp.cancer.gov/discovery_development/nci-60/default.htm.
Compounds with GIPRCNT values below 10 were considered active. Activity score was based on GIPRCNT using the following formula: […]
Score is 0 for GIPRCNT values of 100 or above, 50 for GIPRCNT values of 0, and 100 for GIPRCNT values of -100.
Consider `Cc1nc(N)ncc1-c1ccc2ncnc(N3CCc4cc(F)c(Cl)cc43)c2c1`, for which the growth is 84.3% (inactive).

For `CN1CCN(c2ccc3c4c(cccc24)C(=O)N(c2cccc(-c4nn(-c5ccccc5)cc4-c4nc5ccccc5s4)c2)C3=O)CC1`, the growth is 97.9% (inactive).

`Oc1ccc(Cl)c(Nc2ncnc3c2cnn3CC(Cl)c2ccc(Br)cc2)c1` (stereo not given): the growth was 65.8% (inactive).

On to `COc1cc(-c2ccc3ncnc(N4CCc5ccc(Cl)cc54)c3c2)cnc1Cl`, for which the growth was 19.9% (inactive).

As to `COc1cc(NC(=O)CSc2nnc(-c3ccc(-c4nc5ccc(Cl)cc5[nH]4)cc3)o2)cc(OC)c1OC`, the growth was 52.2% (inactive).

In the case of `FC(F)(F)c1cc2c(Cl)ncnc2n1CCN1CCOCC1`, the growth was 62.9% (inactive).

`COc1ccc2c(c1)C(Sc1ccc(Cl)cc1)c1c(nc(N)c(C#N)c1N)O2` (stereo not given): the growth is 74.6% (inactive).

On to `FC(F)(F)CN1CCN(CCn2c(C(F)(F)F)cc3c(Cl)ncnc32)CC1`, for which the growth is 16.5% (inactive).

Turning to `Fc1ccc(F)c(CNc2nc(SCCN3CCOCC3)nc3c2cnn3CC(Cl)c2ccc(Br)cc2)c1` (stereo not given), the growth was 40.3% (inactive).

As for `Fc1cccc(CNc2nc(SCCN3CCOCC3)nc3c2cnn3CC(Cl)c2ccc(Br)cc2)c1` (stereo not given), the growth is 46.2% (inactive).

In the case of `COc1ccc(NC(=O)Cn2c(/C=C/c3cccc(OC)c3)nc3ccccc3c2=O)cc1`, the growth is 40.8% (inactive).

Regarding `Cn1cc(-c2cc(N)n3nc(-c4c[nH]c5ccccc45)cc3n2)c2cc(F)ccc21`, the growth is 44.7% (inactive).

On to `CN1CCN(CCS(=O)(=O)Nc2cc(-c3ccc4ncnc(Nc5ccc(F)c(Cl)c5)c4c3)cnc2Cl)CC1`, for which the growth is 13% (inactive).

`Cn1cc(-c2cc3nc(-c4c[nH]c5ccccc45)cc(N)n3n2)c2ccccc21`: the growth is -56.9% (active).

As for `COc1ccccc1NC(=O)N/N=C/c1c[nH]c2ccccc12`, the growth is 0.507% (active).

As to `CCOC(=O)/C(F)=C/C1CC1C1CCN(C(=O)OC(C)(C)C)CC1` (stereo not given), the growth is 93.8% (inactive).

As for `CCCSc1nnc(-c2c(C)nc3sccn23)o1`, the growth is 90.5% (inactive).

`Cc1nc2sccn2c1-c1nnc(SCC(C)C)o1`: the growth is 85.9% (inactive).

With `Nc1cc2ccccc2c(=O)n1NC(=O)c1ccccc1`, the growth was 87.4% (inactive).

Take `O=C1Nc2cc(-c3ccc(NS(=O)(=O)c4ccc(F)c(Cl)c4)cc3)ccc2/C1=C/c1ccc[nH]1`: the growth was -25.5% (active).

As to `Cn1cc(-c2cc(N)n3nc(-c4c[nH]c5ccccc45)cc3n2)c2ccccc21`, the growth was -73.4% (active).

Take `CCOC(=O)c1ccc(NC(=S)NC(=O)c2ccc(NC(=O)C(C)C)cc2OC)cc1`: the growth is 15.9% (inactive).

Regarding `COc1ccc2[nH]cc(-c3cc(N)n4nc(-c5c[nH]c6ccccc56)cc4n3)c2c1`, the growth was -12.1% (active).

Consider `CC1=C(C(=O)Nc2ccccc2)C(c2cccc(Cl)c2Cl)n2c(nc3ccccc32)N1` (stereo not given), for which the growth is 61.3% (inactive).

Turning to `OC(c1ccccc1)(c1ccccc1)C1CCN(c2ccc3nnc(Cl)n3n2)CC1`, the growth was 36.8% (inactive).

For the compound `N#Cc1ccc(C(=O)CSc2nc3c(c(Nc4ccc(S(N)(=O)=O)cc4)n2)CCC3)cc1`, the growth was -0.896% (active).

Turning to `CCCCCCCCc1ccc(C(=O)Nc2ccc(C)c(OP(=O)(O)O)c2)cc1`, the growth was 101% (inactive).

Turning to `CCOc1ccccc1[C@H]1C(C(=O)c2ccc(Cl)cc2)C2(N[C@@H]1c1ccccc1)C(=O)Nc1ccccc12` (stereo not given in full), the growth is 4.22% (active).

As to `C=CC(=O)Nc1ccc(C(=O)/C=C/c2ccc(N(C)C)cc2)c(O)c1`, the growth was 4.7% (active).

Regarding `S=C(Nc1ccc(OCc2nc3ccc(Cl)cc3[nH]2)cc1)NC1CCCCC1`, the growth was -68.3% (active).

`O=C1Nc2cc(-c3ccc(NS(=O)(=O)c4ccc(C(F)(F)F)cc4)cc3)ccc2/C1=C/c1ccc[nH]1`: the growth is 11% (inactive).

On to `O=C(c1cc2cc(OCCCN3CCC3)ccc2[nH]1)N1C[C@@H](CCl)c2c1cc(OCc1ccccc1)c1ccccc21`, for which the growth is -73.4% (active).

With `COc1cc(CNC(=O)C[C@H](C)CCC=C(C)C)ccc1OCc1cn(-c2ccccc2Cl)nn1`, the growth is 64.5% (inactive).

Take `CCC(=O)c1cc(C(=O)OC)c2ccc3c4ccccc4ccc3n12`: the growth was 85.2% (inactive).

On to `COc1cc(C2CC(c3ccc(F)cc3)=Nc3c(N)nc(N)nc3N2)ccc1Oc1nc(Nc2ccc(F)cc2)nc(N(C)C)n1` (stereo not given), for which the growth is 70% (inactive).

Turning to `COc1ccc2[nH]c(=O)c(CSc3ccccc3Nc3nccc(-c4ccc(Cl)cc4)n3)cc2c1`, the growth is 43.2% (inactive).

As to `O=C(Nc1ccc(-c2ccc3c(c2)NC(=O)/C3=C\c2ccc[nH]2)cc1)Nc1ccc(Cl)c(Cl)c1`, the growth is 37.8% (inactive).

On to `c1ccc(CSc2nnc(-c3ccc4nc(-c5ccccc5)[nH]c4c3)o2)cc1`, for which the growth is 68% (inactive).

For the compound `COc1ccc(-c2cc(C)nc3[nH]c(=O)sc23)cc1`, the growth is 74.3% (inactive).

Consider `O=C(CSc1nc2ccccc2c(=O)[nH]1)NNC(=O)c1ccccc1Cl`, for which the growth was 104% (inactive).

The values above are taken from PubChem BioAssay (NCI).
